# From PubChem BioAssay (NCATS)
# Records with an inconclusive call do not appear. Where a call stands in place of a potency, no number is given. Activity calls are given as the source filed them. Unless noted, calls come from the whole dose curve; as a rule, active = well fitted curve in the direction sought with a large enough effect; inconclusive = small, poorly fitted or top-dose-only effect, or another doubt; inactive = no such curve, though single readings can be large; an effect the other way counts as inactive or inconclusive.
# Assays:
# [1] = target: Glutaminase kidney isoform, mitochondrial (Homo sapiens) (UniProt O94925); assay: qHTS for Inhibitors of Glutaminase (GLS): LOPAC Validation (AID 624146); note: nearly all actives have a fitted effect of over 60% in size; note: potency is the fitted concentration of half-maximal effect
# Chain of Glutaminase kidney isoform, mitochondrial (Homo sapiens) (O94925 whole entry, looked up, canonical isoform): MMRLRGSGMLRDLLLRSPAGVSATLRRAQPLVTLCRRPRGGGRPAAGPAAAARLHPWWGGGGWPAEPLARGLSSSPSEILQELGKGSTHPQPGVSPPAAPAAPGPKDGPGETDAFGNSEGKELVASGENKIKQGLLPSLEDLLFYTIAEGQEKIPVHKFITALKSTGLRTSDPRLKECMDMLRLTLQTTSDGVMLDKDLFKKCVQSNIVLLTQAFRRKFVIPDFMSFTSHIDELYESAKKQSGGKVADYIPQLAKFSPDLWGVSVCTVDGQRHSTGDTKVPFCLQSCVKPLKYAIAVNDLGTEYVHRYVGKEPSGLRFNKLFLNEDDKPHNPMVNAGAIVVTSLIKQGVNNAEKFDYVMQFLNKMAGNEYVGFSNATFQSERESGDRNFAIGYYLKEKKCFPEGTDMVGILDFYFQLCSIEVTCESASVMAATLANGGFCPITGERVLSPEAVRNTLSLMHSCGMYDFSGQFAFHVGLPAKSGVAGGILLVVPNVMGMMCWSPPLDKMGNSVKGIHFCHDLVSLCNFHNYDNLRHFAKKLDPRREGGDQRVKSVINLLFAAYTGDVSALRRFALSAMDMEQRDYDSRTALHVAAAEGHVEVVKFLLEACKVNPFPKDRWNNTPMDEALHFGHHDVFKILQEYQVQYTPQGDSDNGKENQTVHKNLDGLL
# Method in brief: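 Assay buffer: 45 mM KH2PO4 pH 8.2, 0.02% Tween-20. hKGA acts on L-glutamine (1 mM solution added); product glutamate is reported by an oxidase/peroxidase Amplex Red coupling, with fluorescence taken at baseline and 30 min.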
# [2] = qHTS of Trypanosoma Brucei Inhibitors: LOPAC Validation (AID 624147); note: potency is the fitted concentration of half-maximal effect
# Method in brief: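 Screened from lowest to highest concentration, compounds were pinned into TbPYK/substrate mixtures, and ADP (130 uM final) was added. Plates sat at room temperature for 45 min prior to Kinase-Glo Plus detection by luminescence.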
# [3] = target: Glucagon-like peptide 1 receptor (Homo sapiens) (UniProt P43220); assay: qHTS of GLP-1 Receptor Agonists: LOPAC Validation (AID 624148);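 note: luminescence from a luciferase reporter switched on by cAMP; higher luminescence signal means agonism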
# Chain of Glucagon-like peptide 1 receptor (Homo sapiens) (P43220 whole entry, looked up): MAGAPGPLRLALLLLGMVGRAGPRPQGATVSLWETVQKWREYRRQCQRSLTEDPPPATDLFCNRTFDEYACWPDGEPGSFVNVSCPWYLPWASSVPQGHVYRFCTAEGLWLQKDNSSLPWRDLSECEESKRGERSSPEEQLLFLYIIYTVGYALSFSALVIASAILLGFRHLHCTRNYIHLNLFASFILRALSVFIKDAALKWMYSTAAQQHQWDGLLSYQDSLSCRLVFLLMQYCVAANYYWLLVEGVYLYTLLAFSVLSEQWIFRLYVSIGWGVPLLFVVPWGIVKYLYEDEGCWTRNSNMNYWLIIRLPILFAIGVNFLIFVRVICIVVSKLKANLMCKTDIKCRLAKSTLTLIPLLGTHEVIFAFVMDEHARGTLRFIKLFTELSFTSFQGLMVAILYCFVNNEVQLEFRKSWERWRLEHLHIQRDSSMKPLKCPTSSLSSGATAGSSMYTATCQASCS
# Method in brief: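 Agonism scored as increased luciferase luminescence driven by cAMP in HEK293 clones carrying GLP-1R. Cells settled 12 hours, received compound for 4-6 hr at 37 deg C, 5% CO2, and were read after 12 min detection reagent at RT.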
# [4] = qHTS of Nrf2 Activators: LOPAC Validation (AID 624149)
# Method in brief: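 AREc32_Fluc cells, 1000/well, OPTI-MEM + 5% FBS, o/n 37 deg C 5% CO2; compound pin-transfer, 24 hr 37 deg C; Steady-Glo 30 min RT, luminescence read.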
# [5] = Cytotoxicity counterscreen for NFkB agonists and antagonists (AID 624476);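 note: cells exposed to compound for 48 hours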; note: potency is the fitted concentration of half-maximal effect
# [6] = Cell Proliferation Assay against the HBL1 Cell Line (AID 651646); conditions: HBL1 DLBCL cells; at 46.1 µM (top of the series) unless noted;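 note: cells exposed to compound for 48 h before reading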
# Method in brief: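 CellTiter-Glo luminescence after 48 h compound exposure at 37C gives percent activity, with DMSO as 100% and 9.2 uM bortezomib final as 0%. Cells: 500 log-phase HBL1 per well, RPMI plus 5% FBS.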
# [7] = Cell Proliferation Assay against the TMD8 Cell Line (Caspase readout at 16 hrs) (AID 651712); note: potency is the fitted concentration of half-maximal effect
# Method in brief: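 Caspase-Glo luminescence measured apoptosis after a 16 h, 37 C compound exposure of TMD8 cells (500 cells/well, 5% FBS RPMI). DMSO set 0% and bortezomib at 9.2 uM final set 100% activity.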
# [8] = Cell Proliferation Assay against the TMD8 Cell Line (Caspase readout at 8 hrs) (AID 651713); note: potency is the fitted concentration of half-maximal effect
# Method in brief: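 Apoptosis readout: caspase 3/7 luminescence (Caspase-Glo), 15 min RT. Cells: TMD8, 500/well, RPMI + 5% FBS, no phenol red. Exposure 8 h, 37C. % activity vs DMSO = 0, bortezomib 9.2 uM final = 100.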
# [9] = HTS Assay for Allosteric Antagonists of the Human D2 Dopamine Receptor: Hit Validation in HTRF (AID 624455)
# Method in brief: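 HTRF read-out; cells stably expressing D1 receptor; hits scored for inhibition of D1-mediated response. Primary screen: calcium flux, force-coupled inducible Hek293 Trex D2 line, antagonism vs EC80 dopamine.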
# [10] = qHTS Assay for Identification of Small Molecule Antagonists for NFkB Signaling Pathway. (AID 624479; calls by dose curve;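 note: pathway stimulated with TNF alpha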; note: potency is the fitted concentration of half-maximal effect)
# [11] = qHTS assay for small molecule activators of the p53 signaling pathway (AID 651743; active = well fitted activation curve with a large enough effect in the signal ratio, not every such curve was filed as active; the % refers to the signal ratio; note: potency is the fitted concentration of half-maximal effect); conditions: HCT-116 p53RE-bla, beta-lactamase FRET ratio, 16 h; activation: stronger effect = higher value
# Method in brief: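 A beta-lactamase reporter under p53 response element control, stably carried by HCT-116 cells, reported pathway activation. Test compounds were applied for 16 hours at 37 C, and fluorescence was measured 2 hours after adding the B/G FRET substrate.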
# [12] = qHTS assay for small molecule activators of the nuclear factor-kappa B (NF-kB) signaling pathway (AID 651749; active = well fitted activation curve with a large enough effect in the signal ratio; the % refers to the signal ratio); conditions: NF-kB-bla ME-180 cells, beta-lactamase FRET ratio, 16 h; stronger effect = higher value
# Method in brief: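 FRET-based beta-lactamase detection in ME-180 cells reports NF-kB response-element-driven transcription following overnight (16 hr) compound treatment.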
# [13] = qHTS assay for environmental chemicals that activate the Aryl hydrocarbon Receptor (AhR) signaling pathway (AID 651777); conditions: 1A2-DRE human hepatoma cells, luciferase, 24 h; activation: stronger effect = higher value; note: nearly all actives have a fitted effect of over 15% in size
# Method in brief: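 Following a 24 hr incubation with test chemicals at 37 C and 5% CO2, 1A2-DRE human hepatoma cells received One-Glo reagent; after 30 min at room temperature, luciferase output reflected CYP1A2 induction via AhR.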
smiles,measurement,setting,value
C[C@@H](N)C1CCC(C(=O)Nc2ccncc2)CC1 (some centres not stated),Potency,[1],inactive
same,Potency,[2],inactive
same,outcome,[3],inactive
same,outcome,[4],inactive
same,Potency,[5],inactive
same,"viability, percent of control",[6],95.4%
same,Potency,[7],inactive
same,Potency,[8],inactive
O=Nc1c(-c2c(O)[nH]c3cc(Br)ccc23)[nH]c2ccccc12,Potency,[2],inactive
same,outcome,[3],inactive
same,outcome,[4],inactive
same,outcome,[9],inactive
NCCCCNCCCN,Potency,[1],inactive
same,Potency,[2],inactive
same,outcome,[3],inactive
same,outcome,[4],inactive
same,outcome,[9],inactive
COc1cc(Nc2c(C#N)cnc3cc(OCCCN4CCN(C)CC4)c(OC)cc23)c(Cl)cc1Cl,"viability, percent of control",[6],5.95%
same,Potency,[7],inactive
O=C(c1ccccc1)c1ccc2n1CCC2C(=O)O (configuration not stated),Potency,[1],inactive
same,Potency,[2],inactive
same,outcome,[3],inactive
same,outcome,[4],inactive
same,outcome,[9],inactive
Nc1nc(Cl)nc2c1ncn2[C@H]1C[C@H](O)[C@@H](CO)O1,Potency,[5],27000 nM (active)
same,Potency,[10],inactive
same,Potency,[7],inactive
same,Potency,[11],501 nM (active)
same,activation,[12],0.321% (inactive)
same,activation,[13],1.52% (inactive)
Oc1ccc(-c2nc(-c3ccc(F)cc3)c(-c3ccncc3)[nH]2)cc1,Potency,[1],inactive
same,Potency,[2],inactive
same,outcome,[3],inactive
same,outcome,[4],inactive
same,outcome,[9],inactive
CC(C)C[C@H](NC(=O)[C@H](Cc1ccccc1)NC(=O)c1cnccn1)B(O)O,Potency,[5],9.3 nM (active)
same,Potency,[10],5.3 nM (active)
same,"viability, percent of control",[6],3.27%
same,Potency,[7],2.6 nM (active)
same,Potency,[8],833 nM (active)
OC(CN1CCN(c2cccc(Cl)c2)CC1)C(c1ccccc1)c1ccccc1 (configuration not stated),Potency,[1],inactive
same,Potency,[2],inactive
same,outcome,[3],inactive
same,outcome,[4],inactive
same,outcome,[9],inactive
CC(C)c1ccc2c(c1)c(SC(C)(C)C)c(CC(C)(C)C(=O)O)n2Cc1ccc(Cl)cc1,Potency,[2],inactive
same,outcome,[3],inactive
same,outcome,[4],inactive
same,outcome,[9],inactive
same,Potency,[5],8330 nM (active)
same,"viability, percent of control",[6],8.87%
Cc1cccc(C#Cc2ccccc2)n1,Potency,[2],inactive
same,outcome,[3],inactive
same,outcome,[9],inactive
same,Potency,[5],inactive
same,Potency,[10],inactive
same,"viability, percent of control",[6],102%
same,Potency,[7],inactive
O=C1c2c(O)cc(O)cc2OC(c2ccc(O)c(O)c2)C1O (configuration not stated),Potency,[1],708 nM (active)
same,Potency,[2],inactive
same,outcome,[3],inactive
same,outcome,[4],inactive
same,outcome,[9],inactive
O=c1ccc2ccc(O)c(O)c2o1,Potency,[2],inactive
same,outcome,[3],inactive
same,outcome,[4],inactive
same,outcome,[9],inactive
Cc1cccc(-c2[nH]ncc2-c2ccc3ncccc3n2)n1,Potency,[5],inactive
same,Potency,[10],13700 nM (active)
same,"viability, percent of control",[6],116% [at 92.2 µM]
same,Potency,[7],inactive
same,Potency,[8],inactive
O=c1cc(N2CCOCC2)oc2c(-c3ccccc3)cccc12,Potency,[1],inactive
same,Potency,[2],inactive
same,outcome,[3],inactive
same,outcome,[4],inactive
same,outcome,[9],inactive
COc1ccccc1N1CCN(CCN(C(=O)C2CCCCC2)c2ccccn2)CC1,Potency,[1],inactive
same,Potency,[2],inactive
same,outcome,[3],inactive
same,outcome,[4],inactive
same,outcome,[9],inactive
C[C@H](Cc1ccc(O)c(O)c1)[C@@H](C)Cc1ccc(O)c(O)c1,Potency,[1],631 nM (active)
same,Potency,[2],12000 nM (active)
same,outcome,[3],inactive
same,outcome,[4],inactive
same,outcome,[9],inactive
CC(=O)N1CCN(c2ccc(OC[C@H]3CO[C@](Cn4ccnc4)(c4ccc(Cl)cc4Cl)O3)cc2)CC1,Potency,[1],inactive
same,Potency,[2],inactive
same,outcome,[3],inactive
same,outcome,[4],inactive
same,outcome,[9],inactive
Cc1ccc(Nc2nccc(N(C)c3ccc4c(C)n(C)nc4c3)n2)cc1S(N)(=O)=O,Potency,[5],inactive
same,Potency,[10],16800 nM (active)
same,"viability, percent of control",[6],35.9%
same,Potency,[8],inactive
CCOC(=O)C1=C(O)C(=O)N(Cc2ccccc2)C1,Potency,[5],inactive
same,Potency,[10],inactive
same,"viability, percent of control",[6],107%
same,Potency,[7],inactive
same,Potency,[8],inactive
COc1cc2c(N3CCN(C(=O)Nc4ccc(OC(C)C)cc4)CC3)ncnc2cc1OCCCN1CCCCC1,Potency,[10],inactive
same,"viability, percent of control",[6],15.5%
CCN(CC)CCOc1ccc(Nc2ncc3cc(-c4c(Cl)cccc4Cl)c(=O)n(C)c3n2)cc1,Potency,[5],2350 nM (active)
same,Potency,[10],7490 nM (active)
same,"viability, percent of control",[6],1.36%
same,Potency,[8],26400 nM (active)
